# High-throughput results: PubChem, National Center for Advancing Translational Sciences (NCATS)
# Sampled rows, rich in hits. Any-hit rate of the full collection: about 6.9%.
# Giardia killer: Giardia lamblia killing. Giardia lamblia trophozoite viability. activity change, % at 7.66 µM, hits read low. 0.15% of 340,000 active. AID 540267; in the data active = activity change below about -80%; inconclusive = between about -30% and that limit;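 note: parasites exposed to compound for two days anaerobically before the ATP read; % is set by controls: 0 for no effect and ±100 for the full control effect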
#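 Killing of trophozoites was scored by loss of ATP luminescence after a 48 hrs anaerobic exposure to compounds at 37 deg C, using 100 cells per well.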
# MCF10A rerep: inducers of DNA re-replication in MCF 10A breast cells; 2.9% of 350,000 active; AID 624296; MCF 10A DNA re-replication, Hoechst nuclear intensity, 48 h; Potency, µM (top dose mostly 46.1 µM), inactives show at the top dose activity, positive = re-replication, actives largely listed as activators; note: potency is the fitted concentration of half-maximal effect; % of control where 0% means no effect; nearly all actives have a fitted effect of over 50% in size
# Vif-APOBEC3F blk: Vif-A3F binding inhibition; Potency, µM (highest dose often 46.1 µM), for inactives: at the top dose activity, negative = active; HeLa A3F-eYFP + Vif (tagged APOBEC3F with the HIV-1 protein that degrades it), YFP fluorescence increase; 0.2% of 390,000 active; note: potency is the fitted concentration of half-maximal effect; % of control where 0% means no effect; nearly all actives have a fitted effect of over 65% in size
#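 HeLa cells stably expressing A3F-eYFP plus Vif, plated and incubated overnight at 37 deg C, then exposed to compounds overnight at 37 deg C. Blocked degradation read as raised yellow fluorescence (Ex 488/Em 500-530).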
# IL1B secr inh: inhibitors of inflammasome signaling (IL-1 beta secretion); THP-1 LPS/ATP IL-1B secretion, AlphaLISA, 16 h; active compounds read low; activity change, % at 57.5 µM; 4.7% of 360,000 active; AID 743279; in the data active = activity change below about -50%; inconclusive = mostly about -30% to -49%; note: % is set by controls: 0 for no effect and ±100 for the full control effect
#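 THP-1 cells pretreated 1 hr with compounds (up to 57.5 uM final), then stimulated with LPS (250 ng/mL final) plus ATP (1.25 mM final); secreted IL-1B measured by AlphaLISA after 16 hr, decreased signal indicating inhibition.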
# SW480 rereplic: induces DNA re-replication in SW480 colon adenocarcinoma cells. 1.8% of 340,000 active. SW480 DNA re-replication, Hoechst DNA content imaging, 48 h. Potency, µM (doses to about 46.1 µM), inactives show top-dose re-replication activation, actives largely listed as activators. AID 624297; note: potency is the fitted concentration of half-maximal effect; % of control where 0% means no effect; nearly all actives have a fitted effect of over 55% in size
#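 Quantitative HTS format with DMSO vehicle controls; 48 hr drug incubation at 37 C, then 40 min Hoechst staining and scanning imager measurement at 405 nm excitation.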
# Vif-A3G inh: blocks the Vif interaction with human APOBEC3G. AID 602310. Q9HC16. Potency, µM (doses to about 46.1 µM), without a hit: top-dose activity, negative = active, actives largely listed as inhibitors. 0.076% of 410,000 active. HeLa A3G-eYFP + Vif (tagged APOBEC3G with the HIV-1 protein that degrades it), YFP fluorescence, overnight; note: potency is the fitted concentration of half-maximal effect; % is set by controls: 0 for no effect and ±100 for the full control effect; nearly all actives have a fitted effect of over 60% in size
# Target sequence (Q9HC16 whole entry, looked up): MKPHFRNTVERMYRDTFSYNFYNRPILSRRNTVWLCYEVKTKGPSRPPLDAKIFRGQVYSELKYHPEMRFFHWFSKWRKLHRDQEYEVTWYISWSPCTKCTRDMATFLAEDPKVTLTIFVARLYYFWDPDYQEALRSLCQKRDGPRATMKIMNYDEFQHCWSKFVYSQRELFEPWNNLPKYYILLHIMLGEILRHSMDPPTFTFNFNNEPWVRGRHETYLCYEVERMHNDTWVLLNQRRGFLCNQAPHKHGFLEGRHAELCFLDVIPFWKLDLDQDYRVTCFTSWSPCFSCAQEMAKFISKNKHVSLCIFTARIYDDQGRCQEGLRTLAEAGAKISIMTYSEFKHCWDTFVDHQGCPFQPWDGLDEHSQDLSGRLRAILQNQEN
#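 Read-out is eYFP fluorescence (Ex 488/Em 500-530) from Vif-expressing HeLa A3G-eYFP cells; more signal means A3G escaped Vif-mediated degradation. Cells plated overnight, compound pinned in, incubated overnight at 37 deg C.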
# Active calls of the source: *; ? = inconclusive; . = no result given; ! = not active in a repeat. Unless noted, calls come from the whole dose curve; as a rule, active = well fitted curve in the direction sought with a large enough effect; inconclusive = small, poorly fitted or top-dose-only effect, or another doubt; inactive = no such curve, though single readings can be large; an effect the other way counts as inactive or inconclusive.
SMILES,Giardia killer,MCF10A rerep,Vif-APOBEC3F blk,IL1B secr inh,SW480 rereplic,Vif-A3G inh
Cc1cc(C)c2nccc(/C=C/c3ccc(N(C)C)cc3)c2c1,.,.,.,.,.,10µM*
CCCCCCCCCCCCCCCC[n+]1ccc(C)c2ccccc21,.,.,.,.,.,-11.0%
COc1ccc(C(=O)c2cn(CC(=O)Nc3cc(C)ccc3C)c3nc(C)ccc3c2=O)cc1,.,.,?,.,.,-1.9%
COc1cccc(/C=C/C(=O)OCC(=O)Nc2ccc3c(c2)OCCO3)c1,.,.,-5.0%,1.3,.,2.4%
Cc1ccc2nc3c(cc(C(=O)NC4CCCCC4)c(=N)n3C3CCCCC3)c(=O)n2c1,-25.5,?,7.8%,6.1,18.4µM*,7.6%
O=C(NCC(c1ccco1)N1CCc2ccccc21)C(=O)Nc1ccc(F)cc1F (configuration not stated),2.2,4.11µM*,1.0%,1.0,?,-20.4%
CCCCN(CC)C(=O)Cn1nc(C)c2c(C)n(-c3ccccc3)nc2c1=O,.,.,1.3%,.,.,-2.5%
C[C@@H]1CN([C@@H](C)CO)C(=O)c2cc(Br)cnc2O[C@@H]1CN(C)Cc1ccc(Oc2ccccc2)cc1,.,.,0.3%,-51.6*,.,-0.8%
N=c1c(C(=O)NC2CCCC2)cc2c(=O)n3ccccc3nc2n1C1CCCCC1,8.6,2.91µM*,?,26.1,4.61µM*,1.1%
Cc1cccc(N2CCN(C(=O)c3cn(C4CCCCC4)c(=O)c4c3c3ccccc3n4C)CC2)c1C,.,.,3.9%,.,.,8.7%
CCC(=O)N1c2ccccc2CC1C(=O)NCCc1ccccc1Cl (configuration not stated),.,.,0.9%,.,.,0.3%
CN(C)/[N+]([O-])=N/Oc1cc(F)c([N+](=O)[O-])cc1[N+](=O)[O-],.,.,.,.,.,-6.2%
CCOc1ccc2[nH]c3c(NCCOC)ncnc3c2c1,13.4,16.6%,5.1%,0.9,-9.7%,-11.0%
COc1ccc(Cl)cc1NC(=S)N(CCCN1CCOCC1)Cc1cn(C)c2ccccc12,15.5,?,-4.5%,-19.1,23.1µM*,-0.9%
COc1ccc(/C=C/c2cc(C(F)(F)F)[nH]c(=O)n2)cc1OC,-17.7,?,?,-95.7*,16.4µM*,?
COC(=O)C[C@H]1c2ccccc2S(=O)(=O)N1c1cccc(OC)c1,-20.6,29.4%,-4.8%,14.9,0.2%,-1.1%
CC1CC(C)CN(CCCNC(=O)c2ccc3c(c2)N(Cc2ccccc2)C(=O)c2ccccc2S3=O)C1 (configuration not stated),-13.7,11.6µM*,-18.1%,?,?,-4.8%
NC(CS)C(=O)O (configuration not stated),.,-7.0%,.,.,-1.9%,-0.8%
O=C(/C=C/c1cccc([N+](=O)[O-])c1)Nc1cccc(NC(=O)c2ccco2)c1,13.5,16.4µM*,-18.0%,-94.7*,18.5%,-6.5%
O=C(c1ccc(Cl)cc1)C(CN1CCCC1)c1ccccc1 (configuration not stated),17.9,4.11µM*,-19.0%,-98.4*,?,?
CCOC(=O)c1noc2ncnc(N3CCC(C)CC3)c12,.,.,-14.3%,.,.,0.2%
CC(C)(C)n1ncc2c(=O)n(Cc3cc(F)ccc3Cl)cnc21,.,.,.,.,.,-1.4%
Cc1onc(-c2ccccc2)c1C(=O)Nc1sccc1C#N,-7.3,7.0%,-3.2%,-64.8*,0.9%,6.0%
O=C(O)c1ccc2c(c1)OCCCO2,23.7,-0.4%,5.8%,3.9,-12.8%,0.8%
Cc1ccc(NS(=O)(=O)c2cccc(C(=O)NCC(c3ccc(F)cc3)N3CCOCC3)c2)cc1 (configuration not stated),3.2,0.6%,5.8%,-50.6*,-92.0%,0.3%
CCCCOC(=O)/C=C\C(=O)OCCCC,-16.9,11.1%,6.1%,-1.6,1.9%,2.6%
C(=Nc1cccnc1)c1ccnc2ccccc12,.,.,.,.,.,1.3%
